# Source: PubChem BioAssay
# Values joined by “and” are separate entries in the source; they are usually repeats but may differ in a detail not shown here. Equal entries are not always repeated. Inconclusive results are not listed. Active and inactive are the calls of the source.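 The calls were made as follows, unless noted: active = compounds killing one labelled cell type while sparing the other, by normalised counts and ratio limits, not self-fluorescent; inactive = the rest.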
# Columns and labels:
# [1] = differential killing of epithelial or mesenchymal cells, primary screen, imaging, PC-3E GFP, TEM4-18 mCherry, co-culture (AID 1345086); settings: imaging cell counts, at 1 µM; for red/green cell ratio (normalised): actives lie on both sides, counts scaled to control wells, 1 = unselective;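 as to all read-outs here: cells exposed to compound for 72 h before imaging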;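 as to red/green cell ratio (normalised): normalised mesenchymal count divided by normalised epithelial count so high means epithelial killing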
# [2] = polyglutamine-triggered caspase-3 activation inhibitors, cell-based (AID 1583); settings: polyglutamine-induced caspase-3 activation, cell assay; stronger effect = higher value;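 tested at 10 µM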
# [3] = liver-stage malaria parasite growth inhibition, primary screen, cell-based, HepG2, luciferase luminescence, HepG2 viability (AID 624349; in the data active = parasite load remaining mostly below about 12%, no sharp cut-off; inactive = mostly above about 10%;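 also: 100% = mean of DMSO negative control wells on the same plate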); settings: P. berghei liver stage in HepG2, luciferase luminescence, concentration not given here; parasite load remaining: stronger effect = lower value; viability: measured here: HepG2 viability without parasites
# [4] = viability rescue of complex I mutant cybrids, primary screen, cell-based, galactose medium, ATP luminescence (AID 1645843;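 active = z-score of at least 1.8 in each of two replicates, scored against plate mean and spread of sample wells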;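 also: positive z means more ATP and so rescue of galactose-driven cybrid death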); settings: complex I mutant cybrid cells, 72 h, stronger effect = higher value
# [5] = system: Aerobactin synthetase IucA (Klebsiella pneumoniae); test: IucA aerobactin synthetase inhibitors, biochemical, Tocris library, absorbance (AID 1345561; call rule not given here;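 also: 100% = enzyme without compound and 0% = no enzyme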); settings: purified IucA enzyme assay, absorbance (OD) read-out; stronger effect = lower value;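 tested at 8 µM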
# [6] = growth inhibition of DIPG glioma cells, dose response, cell-based, SU-DIPG-XVII, MIPE5.0, CellTiter-Glo, qHTS (AID 1347060; cut-off not given, nearly all actives have AC50 up to about 26 µM); settings: SU-DIPG-XVII viability, CellTiter-Glo ATP luminescence
# [7] = growth inhibition of DIPG glioma cells, dose response, cell-based, SU-DIPG-XIII, MIPE4.0, CellTiter-Glo, qHTS (AID 1347061; cut-off not given, nearly all actives have AC50 up to about 37 µM;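 also: cells exposed to compound for 48 hours before readout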); settings: SU-DIPG-XIII viability, CellTiter-Glo ATP luminescence
# [8] = growth inhibition of DIPG glioma cells, dose response, cell-based, JHH-DIPG-1, MIPE4.0, CellTiter-Glo, qHTS (AID 1347062; cut-off not given, nearly all actives have AC50 up to about 27 µM); settings: JHH-DIPG-1 viability, CellTiter-Glo ATP luminescence
# [9] = growth inhibition of DIPG glioma cells, dose response, cell-based, SU-DIPG-XIII, MIPE5.0, CellTiter-Glo, qHTS (AID 1347064; cut-off not given, nearly all actives have AC50 up to about 23 µM); settings: SU-DIPG-XIII viability, CellTiter-Glo ATP luminescence
# [10] = SU-DIPG-VI glioma cell viability, MIPE4.0 library, CellTiter-Glo luminescence, qHTS (AID 1347066; cut-off not given, nearly all actives have AC50 up to about 30 µM;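 also: cells exposed to compound for 48 hours before readout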); settings: CellTiter-Glo ATP luminescence
# [11] = JHH-DIPG-1 glioma cell viability, MIPE5.0 library, CellTiter-Glo luminescence, qHTS (AID 1347067; cut-off not given, nearly all actives have AC50 up to about 26 µM;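 also: cells exposed to compound for 48 hours before readout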); settings: JHH-DIPG-1 glioma viability, CellTiter-Glo ATP luminescence
# [12] = SU-DIPG-XXV glioma cell viability, MIPE5.0 library, qHTS (AID 1347068; cut-off not given, nearly all actives have IC50 up to about 30 µM)
# [13] = sensitizers of A549 cells to miR-34 induction, primary screen, imaging, A549 dox-inducible miR-34, nuclei and caspase counts (AID 1347080;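 active = compounds whose cell count with miR-34 switched on is under 0.7 times the count with it off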); settings: A549 miR-34 inducible, Hoechst nuclei count, 48 h
# [14] = measured here: epithelial PC-3E GFP cell survival
# [15] = measured here: mesenchymal TEM4-18 mCherry cell survival
smiles,measurement,setting,value
CC(=O)OCC(=O)[C@@]1(O)CCC2C3CCC4=CC(=O)C=C[C@]4(C)[C@@]3(F)[C@@H](O)C[C@@]21C (stereo partly specified),red/green cell ratio (normalised),[1],0.75 (inactive)
same,normalised cell number,[1]; [14],1.27
same,normalised cell number,[1]; [15],0.95
O=S(=O)(O)c1cc(N=C=S)ccc1/C=C/c1ccc(N=C=S)cc1S(=O)(=O)O,red/green cell ratio (normalised),[1],0.86 (inactive)
same,normalised cell number,[1]; [14],1.29
same,normalised cell number,[1]; [15],1.11
O=c1cc(-c2ccccc2)oc2cccc(O)c12,red/green cell ratio (normalised),[1],0.94 (inactive)
same,normalised cell number,[1]; [14],1.1
same,normalised cell number,[1]; [15],1.03
C=CCS(=O)C[C@H](N)C(=O)O (stereo partly specified),red/green cell ratio (normalised),[1],0.94 (inactive)
same,normalised cell number,[1]; [14],1.04
same,normalised cell number,[1]; [15],0.98
COc1ccc(/C=C/C(=O)O)cc1OC,red/green cell ratio (normalised),[1],0.97 (inactive) and 0.98 (inactive)
same,normalised cell number,[1]; [14],0.93 and 1
same,normalised cell number,[1]; [15],0.91 and 0.98
CCCCCCCCCCCCCCCC(=O)OCC(O)CO (stereo unspecified),red/green cell ratio (normalised),[1],0.84 (inactive)
same,normalised cell number,[1]; [14],1.14
same,normalised cell number,[1]; [15],0.96
CC(=O)O[C@@H]1CC2C(C)(C)C(=O)C3OC3[C@]2(C)C2CC[C@@]3(C)[C@H](c4ccoc4)OC(=O)C4OC43[C@@]21C (stereo partly specified),red/green cell ratio (normalised),[1],1.04 (inactive)
same,normalised cell number,[1]; [14],1.01
same,normalised cell number,[1]; [15],1.05
CC(C)c1ccc2c(c1)CCC1C(C)(C(N)=O)CCCC21C (stereo unspecified),red/green cell ratio (normalised),[1],1.04 (inactive)
same,normalised cell number,[1]; [14],1.22
same,normalised cell number,[1]; [15],1.27
CN(C)CC(=O)OC[C@@H](O)[C@@H](O)[C@H](O)[C@@H](O)C(=O)O,red/green cell ratio (normalised),[1],1.02 (inactive)
same,normalised cell number,[1]; [14],1.08
same,normalised cell number,[1]; [15],1.1
COc1ccc(-c2cc(=O)c3c(O)c(OC)c(OC)c(OC)c3o2)cc1OC,red/green cell ratio (normalised),[1],1.15 (inactive)
same,normalised cell number,[1]; [14],0.95
same,normalised cell number,[1]; [15],1.09
CNc1ccccc1C(=O)N1CCc2c([nH]c3ccccc23)C1=O,red/green cell ratio (normalised),[1],1.01 (inactive)
same,normalised cell number,[1]; [14],0.95
same,normalised cell number,[1]; [15],0.96
CC(=O)Oc1cc(OC(C)=O)c2c(c1)O[C@H](c1ccc(OC(C)=O)c(OC(C)=O)c1)[C@@H](OC(C)=O)C2,red/green cell ratio (normalised),[1],0.85 (inactive)
same,normalised cell number,[1]; [14],0.98
same,normalised cell number,[1]; [15],0.84
COc1ccc(/C=C/C(=O)c2cc(O)ccc2O)cc1,red/green cell ratio (normalised),[1],0.92 (inactive)
same,normalised cell number,[1]; [14],1.12
same,normalised cell number,[1]; [15],1.03
C=C[C@@H](C1=CC(=O)C(OC)=C(OC)C1=O)c1ccccc1,red/green cell ratio (normalised),[1],0.99 (inactive)
same,normalised cell number,[1]; [14],1.04
same,normalised cell number,[1]; [15],1.04
COc1ccc(-c2oc3cc(OC)c(OC)c(OC)c3c(=O)c2OC)cc1OC,red/green cell ratio (normalised),[1],1.2 (inactive)
same,normalised cell number,[1]; [14],0.9
same,normalised cell number,[1]; [15],1.08
CCCc1cc(OC)c2c(c1)OCO2,red/green cell ratio (normalised),[1],1.07 (inactive)
same,normalised cell number,[1]; [14],0.92
same,normalised cell number,[1]; [15],0.98
O=C1C=CC(=O)c2c(O)c(Cl)c(Cl)c(O)c21,red/green cell ratio (normalised),[1],1 (inactive)
same,normalised cell number,[1]; [14],1.04
same,normalised cell number,[1]; [15],1.04
CC(=O)O[C@H]1C[C@@H](OC(C)=O)C(C)(C)C2C[C@@H](O)[C@]3(C)C(CC[C@@]4(C)[C@H](c5ccoc5)OC(=O)[C@H]5O[C@]543)[C@]21C (stereo partly specified),red/green cell ratio (normalised),[1],0.99 (inactive)
same,normalised cell number,[1]; [14],0.87
same,normalised cell number,[1]; [15],0.86
COc1ccc(-c2cc(=O)c3c(O)cc(O[C@@H]4O[C@H](CO[C@H]5O[C@H](C)[C@@H](O)[C@H](O)[C@@H]5O)[C@@H](O)[C@H](O)[C@H]4O)cc3o2)cc1O,inhibition,[2],25.9%
same,parasite load remaining,[3],42.5% (inactive)
same,viability,[3],98.3%
same,red/green cell ratio (normalised),[1],0.86 (inactive)
same,normalised cell number,[1]; [14],1.13
same,normalised cell number,[1]; [15],0.98
COC1=CC(C)[C@@H]2C[C@H]3OC(=O)C[C@H]4C(C)=C(OC)C(=O)C([C@@]34C)[C@@]2(C)C1=O (stereo partly specified),inhibition,[2],22.5%
same,red/green cell ratio (normalised),[1],0.78 (inactive)
same,normalised cell number,[1]; [14],1.31
same,normalised cell number,[1]; [15],1.03
CN[C@@H]1[C@@H](O)[C@@H](O[C@@H]2[C@@H](O)[C@H](O[C@H]3O[C@H]([C@@H](C)NC)CC[C@H]3N)[C@@H](N)C[C@H]2N)OC[C@]1(C)O,red/green cell ratio (normalised),[1],0.92 (inactive)
same,normalised cell number,[1]; [14],1.22
same,normalised cell number,[1]; [15],1.13
same,z-score,[4],0 (inactive)
CCN(c1ccccc1)c1cc(NC)[n+](C)c(C)n1,remaining activity,[5],84.7% (inactive)
same,outcome,[6],inactive
same,outcome,[7],inactive
same,outcome,[8],inactive
same,outcome,[9],inactive
same,outcome,[10],inactive
same,outcome,[11],inactive
same,outcome,[12],inactive
same,fold change,"[13]; stronger effect = lower value, cell number ratio, induced over uninduced",1.03 (inactive)
same,fold change,[13]; measured here: relative caspase fold change +Dox/-Dox,0.719
same,cell count,"[13]; measured here: total cells with miR-34 induction, stronger effect = lower value",7990
same,cell count,[13]; measured here: total cells without miR-34 induction,7790
same,z-score,[4],0.245 (inactive)
CC(=O)Oc1ccc2c(c1)CCC1C2CC[C@]2(C)C(=O)CCC12 (stereo partly specified),parasite load remaining,[3],88.9% (inactive)
same,viability,[3],66.4%
same,red/green cell ratio (normalised),[1],0.81 (inactive)
same,normalised cell number,[1]; [14],1.27
same,normalised cell number,[1]; [15],1.03
CC(C)(C)NC[C@@H](O)COc1nsnc1N1CCOCC1,inhibition,[2],6.36%
same,parasite load remaining,[3],198% (inactive)
same,viability,[3],72.4%
same,red/green cell ratio (normalised),[1],1.2 (inactive)
same,normalised cell number,[1]; [14],0.88
same,normalised cell number,[1]; [15],1.05
CC(=O)N[C@@H]1[C@@H](C(O)[C@H](O)CO)O[C@](O)(C(=O)O)C[C@@H]1O (stereo partly specified),inhibition,[2],7.5%
same,red/green cell ratio (normalised),[1],0.94 (inactive)
same,normalised cell number,[1]; [14],1.19
same,normalised cell number,[1]; [15],1.12
Nc1ccn(C2O[C@H](CO)[C@@H](O)[C@H]2O)c(=O)n1 (stereo partly specified),inhibition,[2],22%
same,red/green cell ratio (normalised),[1],1.13 (inactive)
same,normalised cell number,[1]; [14],1.06
same,normalised cell number,[1]; [15],1.19
CC(=O)Oc1ccc2c(c1)CCC1C2CC[C@@]2(C)C1CC[C@@H]2OC(C)=O (stereo partly specified),inhibition,[2],10.6%
same,parasite load remaining,[3],102% (inactive)
same,viability,[3],70.5%
same,red/green cell ratio (normalised),[1],0.86 (inactive)
same,normalised cell number,[1]; [14],1.29
same,normalised cell number,[1]; [15],1.12
C/C=C(/C)C(=O)O[C@@H]1[C@H](OC(C)=O)[C@@]2(CO)C(CC1(C)C)C1=CCC3[C@@]4(C)CC[C@H](O[C@@H]5O[C@H](C(=O)O)[C@@H](O[C@@H]6O[C@H](CO)[C@@H](O)[C@H](O)[C@H]6O)[C@H](O)[C@H]5O[C@@H]5O[C@H](CO)[C@@H](O)[C@H](O)[C@H]5O)[C@](C)(CO)C4CC[C@@]3(C)[C@]1(C)C[C@H]2O (stereo partly specified),parasite load remaining,[3],66% (inactive)
same,viability,[3],87.2%
same,red/green cell ratio (normalised),[1],0.77 (inactive)
same,normalised cell number,[1]; [14],1.1
same,normalised cell number,[1]; [15],0.85
